# Measurements: the supplement of paper PMC3334620
# Over roughly 33,000 sequences, “E-score (-0.5 to 0.5)” has its median near -0.035; the highest 2% begin near 0.34. The sample as a whole holds a higher share of the highest values than the screen did.
# Molecular target: T1, Mot3 (UniProt P54785)
# T1 sequence: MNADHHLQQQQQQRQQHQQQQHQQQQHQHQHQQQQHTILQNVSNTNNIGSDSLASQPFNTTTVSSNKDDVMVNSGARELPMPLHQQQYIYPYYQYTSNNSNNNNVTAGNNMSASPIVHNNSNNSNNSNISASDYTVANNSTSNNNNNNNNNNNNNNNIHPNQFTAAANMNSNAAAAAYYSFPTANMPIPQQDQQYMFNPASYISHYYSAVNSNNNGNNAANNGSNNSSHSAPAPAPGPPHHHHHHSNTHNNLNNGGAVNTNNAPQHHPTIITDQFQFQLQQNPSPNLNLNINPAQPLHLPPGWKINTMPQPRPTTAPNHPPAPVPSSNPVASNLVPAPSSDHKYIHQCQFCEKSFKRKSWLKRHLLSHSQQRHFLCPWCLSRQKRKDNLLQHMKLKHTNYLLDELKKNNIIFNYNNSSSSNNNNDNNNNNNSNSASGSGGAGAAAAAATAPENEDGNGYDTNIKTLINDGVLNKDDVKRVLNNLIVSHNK
# Experiment: PBM E-score (8-mer binding enrichment) (E-score (-0.5 to 0.5)); higher = stronger / more preferred TF binding
# Details: protein concentration: 200 nM; construct: GST-full length
# Experimental: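 Universal 'all 10-mer' protein binding microarrays (Agilent AMADID 015681) probed with GST-tagged S. cerevisiae TFs (full-length or DBD) made by in vitro transcription/translation (PURExpress), about 100-200 nM. Bound TF was detected with fluorescent anti-GST. Each ungapped 8-mer (which stands for itself and its reverse complement) is scored by the PBM enrichment score (E-score), a modified Wilcoxon-Mann-Whitney statistic from -0.5 to +0.5, computed with the Universal PBM Analysis Suite. Scale: above 0.35 generally sequence-specific binding.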
row,Sequence,PBM E-score
1,CACTTCTG,-0.0864
2,AAATACAG,0.212
3,AAATATAC,0.0863
4,GGGTAATA,0.17
5,GTACACAA,0.323
6,ATGACACA,0.313
7,ATTAGGCA,0.472
8,TCAGGCAA,0.483
9,AGCAAGGG,-0.137
10,CCGCGGGA,-0.23
11,GTAGAAGA,-0.00994
12,GTTGCCCA,0.103
13,ACTAGGTG,0.125
14,CTATACAC,0.254
15,ATGAGAAC,0.00278
16,ATTGCCTC,0.331
17,AATACACT,0.259
18,GGCCTACA,0.00717
19,CAGGTAAC,0.39
20,CCCTACAC,0.187
21,CGGAGGTA,-0.0405
22,AAGTGCCA,0.0649
23,TAGGCAAA,0.48
24,GGCCTGAA,-0.277
25,CCCTACAG,-0.128

row,Sequence,PBM E-score
1,GTCAGGGA,-0.339
2,AAAACATT,0.187
3,CTTCCACA,-0.14
4,GTCTTAAA,-0.131
5,ATAGGAAA,0.429
6,ATGGAAGC,-0.191
7,AAGATGTA,0.194
8,ATGGTTGA,-0.153
9,AACAACAC,0.349
10,AGGTACCC,0.361
11,GGATGTTA,0.172
12,ATGGAAAA,-0.0018
13,GGCACGTA,0.363
14,CGGTAATC,-0.149
15,AAAGGCAA,0.486
16,GGTTTACA,0.333
17,TAGGGTCA,-0.0851
18,GGACGCTA,-0.206
19,AATGTTGA,0.162
20,AGTGTAAC,0.128
21,ACATTAGT,0.187
22,GACCTTCA,-0.083
23,CGCGCTGC,-0.0871
24,AAGCGTAA,0.0617
25,GAGGTAAC,-0.0204

row,Sequence,PBM E-score
1,ACTGGCCC,-0.252
2,TAAAAGGA,0.189
3,GACCAATC,-0.039
4,CGAAGGTA,0.366
5,AGTACACG,0.357
6,CGCAGGAC,-0.0456
7,GGGTACGA,-0.148
8,GGCAGGCA,0.481
9,CCGTGTCG,0.126
10,GTTTACAA,0.336
11,GATGAAGA,-0.135
12,CAAAGGAA,0.415
13,CGCGTGGC,-0.155
14,AGAAGGTC,-0.0584
15,CCGGTACA,0.0242
16,ACGTTCCA,0.0401
17,GTCGTGGA,-0.26
18,AGTCTATA,-0.0584
19,TACTGAAA,0.037
20,AGGCCTGA,-0.288
21,CGTATGCA,-0.0506
22,AAAGGAAC,0.456
23,CTACCTGA,0.0134
24,GACATAGA,0.0532
25,ATACACAG,0.332

row,Sequence,PBM E-score
1,CAAAGGTA,0.212
2,GATTAACA,0.338
3,CGTTTGTC,-0.0445
4,CTCCCTTA,-0.018
5,CCAGGAGA,-0.238
6,AATCTATG,-0.00189
7,AAACACGA,0.292
8,CTTCCCTA,-0.206
9,ATGCTGCG,-0.101
10,CTCAGGGA,-0.251
11,AGTGTTAG,0.0278
12,AAATTACA,0.365
13,GAGCCTGA,0.26
14,CACACGGA,0.0661
15,CCAGGTAC,0.238
16,AGATGTAA,0.272
17,ACAGGCAA,0.489
18,TTACATAA,0.408
19,TCAAGGCA,0.458
20,CTGAATGA,0.00529
21,AAAACATG,0.351
22,AAGATCTC,-0.0117
23,GCTTGGCA,-0.105
24,CCGTGTCA,0.277
25,CCTTCAAG,0.351

row,Sequence,PBM E-score
1,ATACACGA,0.352
2,AGGGTAAT,-0.0805
3,AACATGTA,0.42
4,AATACGCT,0.188
5,CTTACAAA,0.15
6,CTGGCCCC,-0.215
7,CGACAGAA,-0.216
8,ATCATGTG,0.198
9,AATACACC,0.271
10,AGTGTCTA,0.0204
11,CGGCAACG,-0.0123
12,GCAATGGA,-0.00402
13,CATGTATC,0.277
14,CCGACCAC,-0.189
15,AAAGGGCC,-0.132
16,GGTCCTTA,-0.152
17,TGGGCACA,0.356
18,CGCCTTGA,-0.0273
19,GGCACGAA,0.271
20,ATTACGGG,-0.00149
21,GAAGGTGC,0.136
22,CTGCAATC,-0.0301
23,CGCTCAGA,0.0235
24,CTACTGGC,-0.182
25,CTCTTTAC,0.177

row,Sequence,PBM E-score
1,AGAACGCT,-0.186
2,AATTTCCC,-0.164
3,CCCAGGCA,0.461
4,AAGGTACA,0.394
5,GACTTCCA,-0.126
6,ATTCTGTC,-0.0735
7,ATTAAGGC,0.378
8,GGAGAAAA,-0.133
9,GACTGTGA,-0.0263
10,ATAGGAAT,-0.00642
11,GTCCAACA,0.153
12,CGTGTGCC,0.23
13,CCTGTGTA,0.357
14,ACATGCGG,0.175
15,CAACATAA,0.289
16,GGTGTGTA,0.335
17,ATGAGGCA,0.364
18,CATCTGCA,-0.0636
19,AAATGCCT,0.377
20,ACCAGGCA,0.446
21,CACACGTA,0.208
22,CCTTCAAC,0.247
23,CATTTACA,0.363
24,ACAGGTGA,0.0111
25,CCTATTAC,0.344

row,Sequence,PBM E-score
1,AACTTAAA,0.212
2,AAACGTGA,0.178
3,ACACTCCA,-0.141
4,CTTACAGC,0.00061
5,ACAATTCC,-0.0244
6,AGTAGGCC,-0.1
7,ATAGGTGA,-0.0643
8,GAAGCTTC,-0.191
9,TAAAACGA,0.0299
10,ACGCCGGC,-0.185
11,AAGACGCA,-0.0452
12,TGAAGGAA,0.434
13,TAAGGCAA,0.472
14,AAAGGTAC,0.42
15,ACTTCCTA,-0.09
16,ACGATCTC,-0.198
17,GGTGGGCA,0.0151
18,GCTATGCA,-0.154
19,GAATTATA,0.0628
20,CATGTATA,0.376
21,ATGCAGGC,0.342
22,TAGGCAGA,0.136
23,GACCTCGA,-0.139
